The source of these data is PubChem BioAssay (NCI).

This is part of a sample that, as a whole, favours compounds with a hit. Of some 83,000 tested, about 20% had one in any assay.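 48-hour exposure, single concentration, 96-well plates; percent growth endpoint where 0 means no net growth. Active: below 10.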 Unmarked numbers belong to inactive results. Calls of active or inactive are those of the source.

Test systems include SR leukemia; RPMI-8226 leukemia; OVCAR-8 ovarian; OVCAR-5 ovarian; OVCAR-4 ovarian; SK-OV-3 ovarian; IGROV1 ovarian; OVCAR-3 ovarian; HS 578T breast; NCI/ADR-RES ovarian.
What all share (assay): NCI-60 one-dose screen, 48 h (100 = growth as untreated, 0 = no growth, -100 = all killed)

Turning to `Nc1nc(CSc2n[nH]c(N)n2)nc(Nc2ccccc2)n1`, the growth with SR leukemia (10 µM unless noted) was 120%; in the assay on RPMI-8226 leukemia (10 µM unless noted), 102%; in the assay on OVCAR-8 ovarian (10 µM unless noted), 104%; in the assay on OVCAR-5 ovarian (10 µM unless noted) it was 98.8%; with OVCAR-4 ovarian (10 µM unless noted), 93.4%; with SK-OV-3 ovarian (10 µM unless noted), 104%. Moreover, the growth in the assay with IGROV1 ovarian (10 µM unless noted) was 108%; in the assay on OVCAR-3 ovarian (10 µM unless noted), 105%; with HS 578T breast (10 µM unless noted), 81.5%; with NCI/ADR-RES ovarian (10 µM unless noted), 105%.
As for `Cc1c(CC(=O)OCCO)cc(-c2ccc(Cl)cc2)n1-c1ccccc1`, the growth in the assay with SR leukemia (10 µM unless noted) was 91.2%; in the assay on RPMI-8226 leukemia (10 µM unless noted), 72.1%; with OVCAR-8 ovarian (10 µM unless noted), 92.4%; in the assay on OVCAR-5 ovarian (10 µM unless noted), 99.6%; in the assay on OVCAR-4 ovarian (10 µM unless noted), 68.9%; in the assay with SK-OV-3 ovarian (10 µM unless noted), 110%. Also, the growth in the assay with IGROV1 ovarian (10 µM unless noted) was 104%; with OVCAR-3 ovarian (10 µM unless noted), 108%; in the assay with HS 578T breast (10 µM unless noted), 106%; in the assay with NCI/ADR-RES ovarian (10 µM unless noted) it was 99.5%.
Regarding `COc1ccc2c(c1)c(-c1nc(-c3c[nH]c4c(Cl)nccc34)cs1)cn2C`, the growth in the assay on SR leukemia (10 µM unless noted) was 32.1%; in the assay with RPMI-8226 leukemia (10 µM unless noted), 78%; in the assay on OVCAR-8 ovarian (10 µM unless noted) it was 95.1%; in the assay with OVCAR-5 ovarian (10 µM unless noted), 57.4%; with OVCAR-4 ovarian (10 µM unless noted), 34%; in the assay with SK-OV-3 ovarian (10 µM unless noted), 78.6%. The growth is 56.5% with IGROV1 ovarian (10 µM unless noted), 47.9% with OVCAR-3 ovarian (10 µM unless noted), 87.6% with HS 578T breast (10 µM unless noted) and 95.5% with NCI/ADR-RES ovarian (10 µM unless noted).
Take `Cc1ccc(-c2nc(C#N)c(S(=O)(=O)N(C)C)o2)cc1`: the growth with SR leukemia (10 µM unless noted) is -10.1% (active); in the assay on RPMI-8226 leukemia (10 µM unless noted), 84.3%; in the assay on OVCAR-8 ovarian (10 µM unless noted) it was 80.3%; in the assay on OVCAR-5 ovarian (10 µM unless noted) it was 97.7%; in the assay with OVCAR-4 ovarian (10 µM unless noted), 108%; in the assay on SK-OV-3 ovarian (10 µM unless noted), 102%. The growth in the assay with IGROV1 ovarian (10 µM unless noted) was 80.5%; in the assay on OVCAR-3 ovarian (10 µM unless noted) it was 77%; in the assay on HS 578T breast (10 µM unless noted), 105%; in the assay with NCI/ADR-RES ovarian (10 µM unless noted), 105%.
As to `COc1ccc(C(=O)/C=C/c2ccc(OCc3ccc(Cl)cc3)cc2)cc1OC`, the growth is 78.2% in the assay with SR leukemia (10 µM); 43.8% with SR leukemia (100 µM); 88.5% with RPMI-8226 leukemia (10 µM); 55.8% with RPMI-8226 leukemia (100 µM); 92% in the assay on OVCAR-8 ovarian (10 µM); -8.35% (active) in the assay on OVCAR-8 ovarian (100 µM). In addition, the growth is 103% with OVCAR-5 ovarian (10 µM); 135% in the assay on OVCAR-5 ovarian (100 µM); 120% with SK-OV-3 ovarian (10 µM); 7.5% (active) with SK-OV-3 ovarian (100 µM); 105% in the assay with IGROV1 ovarian (10 µM); 4.98% (active) in the assay on IGROV1 ovarian (100 µM). The growth in the assay with OVCAR-3 ovarian (10 µM) was 104%; with OVCAR-3 ovarian (100 µM), -45.2% (active); in the assay on HS 578T breast (10 µM), 93.5%; in the assay with HS 578T breast (100 µM) it was -1.6% (active); in the assay on NCI/ADR-RES ovarian (10 µM), 91.5%; in the assay on NCI/ADR-RES ovarian (100 µM), 0.0169% (active).
Consider `Nc1nc(N)c2c(n1)NC(c1cccc(Nc3ccnc4cc(C(F)(F)F)ccc34)c1)CC(c1ccc(F)cc1)=N2` (centres undefined), for which the growth with SR leukemia (10 µM unless noted) was -7.72% (active); in the assay on RPMI-8226 leukemia (10 µM unless noted), 3.03% (active); in the assay with OVCAR-8 ovarian (10 µM unless noted), 63.1%; in the assay with OVCAR-5 ovarian (10 µM unless noted), 108%; with OVCAR-4 ovarian (10 µM unless noted) it was 57.9%; with SK-OV-3 ovarian (10 µM unless noted), 63.1%. Also, the growth is 50.5% in the assay with IGROV1 ovarian (10 µM unless noted), 26.4% in the assay on OVCAR-3 ovarian (10 µM unless noted), 42.1% in the assay with HS 578T breast (10 µM unless noted) and 70.7% with NCI/ADR-RES ovarian (10 µM unless noted).
Regarding `COCCn1cc(-c2csc(-c3cn(C)c4ccc(F)cc34)n2)c2cccnc21`, the growth in the assay with SR leukemia (10 µM unless noted) is 33.8%; in the assay with RPMI-8226 leukemia (10 µM unless noted), 67.7%; in the assay on OVCAR-8 ovarian (10 µM unless noted), 71.3%; in the assay with OVCAR-5 ovarian (10 µM unless noted), 80.7%; in the assay on OVCAR-4 ovarian (10 µM unless noted), 47.8%; with SK-OV-3 ovarian (10 µM unless noted), 92.6%. Moreover, the growth is 93.9% with IGROV1 ovarian (10 µM unless noted), 76% with OVCAR-3 ovarian (10 µM unless noted), 63.1% in the assay on HS 578T breast (10 µM unless noted) and 58.6% with NCI/ADR-RES ovarian (10 µM unless noted).
Take `CN(C)CCNc1ncc(F)c(-c2cnc3cc(-c4cnn(C)c4)ccn23)n1`: the growth with SR leukemia (0.005 µM) was 99.9%; with SR leukemia (30 µM) it was 5.34% (active); in the assay with RPMI-8226 leukemia (10 µM unless noted), 98.3% [0.005 µM]; with OVCAR-8 ovarian (0.005 µM) it was 99.9%; with OVCAR-8 ovarian (30 µM), 54.3%; in the assay with OVCAR-4 ovarian (0.005 µM), 105%. In addition, the growth in the assay with OVCAR-4 ovarian (30 µM) is 38.6%; in the assay on SK-OV-3 ovarian (10 µM unless noted), 21% [30 µM]; with IGROV1 ovarian (0.005 µM), 108%; in the assay with IGROV1 ovarian (30 µM), 22.6%; in the assay on OVCAR-3 ovarian (0.005 µM) it was 109%; with OVCAR-3 ovarian (30 µM), 75.3%. In addition, the growth in the assay on HS 578T breast (0.005 µM) was 101%; in the assay with HS 578T breast (30 µM), 60%; in the assay with NCI/ADR-RES ovarian (0.005 µM) it was 101%; in the assay on NCI/ADR-RES ovarian (30 µM), 62.3%.
Regarding `CCN(CC)CCOc1ccccc1C`, the growth in the assay with SR leukemia (10 µM unless noted) is 111%; in the assay with RPMI-8226 leukemia (10 µM unless noted) it was 103%; with OVCAR-8 ovarian (10 µM unless noted) it was 102%; in the assay on OVCAR-5 ovarian (10 µM unless noted) it was 97.2%; in the assay on OVCAR-4 ovarian (10 µM unless noted), 111%; with SK-OV-3 ovarian (10 µM unless noted) it was 103%. For the same molecule, the growth with IGROV1 ovarian (10 µM unless noted) is 109%; in the assay on OVCAR-3 ovarian (10 µM unless noted), 117%; in the assay with HS 578T breast (10 µM unless noted), 119%; in the assay on NCI/ADR-RES ovarian (10 µM unless noted) it was 124%.
On to `Cc1ccc(NC(=O)c2sc3nc(C)c(C(=O)c4ccccc4)cc3c2N)cc1`, for which the growth was 45.2% in the assay with SR leukemia (10 µM unless noted); 90.1% in the assay with RPMI-8226 leukemia (10 µM unless noted); 94.6% in the assay on OVCAR-8 ovarian (10 µM unless noted); 97.6% in the assay on OVCAR-5 ovarian (10 µM unless noted); 89.3% in the assay with OVCAR-4 ovarian (10 µM unless noted); 45.8% with SK-OV-3 ovarian (10 µM unless noted). Besides, the growth was 95% with IGROV1 ovarian (10 µM unless noted), 94.8% in the assay on OVCAR-3 ovarian (10 µM unless noted), 75.9% with HS 578T breast (10 µM unless noted) and 95.2% in the assay on NCI/ADR-RES ovarian (10 µM unless noted).
Regarding `O=C1c2cc3c(cc2-c2c1c1ccc(Cl)cc1c(=O)n2CCCn1ccnc1)OCO3`, the growth in the assay on SR leukemia (10 µM unless noted) was -19.4% (active); in the assay with RPMI-8226 leukemia (10 µM unless noted), -23.6% (active); with OVCAR-8 ovarian (10 µM unless noted) it was 11.4%; in the assay on OVCAR-5 ovarian (10 µM unless noted), 3.22% (active); with OVCAR-4 ovarian (10 µM unless noted), 13.7%; with SK-OV-3 ovarian (10 µM unless noted) it was 8.75% (active). Further, the growth was 28.3% in the assay with IGROV1 ovarian (10 µM unless noted), -5.45% (active) in the assay with OVCAR-3 ovarian (10 µM unless noted), 46.3% with HS 578T breast (10 µM unless noted) and -26.4% (active) with NCI/ADR-RES ovarian (10 µM unless noted).
On to `Nc1n[nH]c2cccc(C#Cc3cccc(NC(=O)c4ccc(N5CCOCC5)c(C(F)(F)F)c4)c3)c12`, for which the growth in the assay with SR leukemia (10 µM unless noted) was 12.6%; with RPMI-8226 leukemia (10 µM unless noted) it was -0.476% (active); in the assay on OVCAR-8 ovarian (10 µM unless noted) it was 10.7%; with OVCAR-5 ovarian (10 µM unless noted) it was 8.26% (active); in the assay with OVCAR-4 ovarian (10 µM unless noted) it was 25.6%; in the assay on SK-OV-3 ovarian (10 µM unless noted), 2.24% (active). Further, the growth with IGROV1 ovarian (10 µM unless noted) is -39.1% (active); in the assay with OVCAR-3 ovarian (10 µM unless noted), 34.9%; in the assay with HS 578T breast (10 µM unless noted) it was -11.4% (active); in the assay with NCI/ADR-RES ovarian (10 µM unless noted), 14.4%.
